Molecules are shown by their SMILES. Inconclusive results are not listed. A call without a number means that no potency is given here. Activity calls are given as the source filed them. Calls follow the shape of the dose curve; as a rule, active = well fitted cell-killing curve with a large enough effect; inconclusive = small, poorly fitted or top-dose-only effect; inactive = flat fitted curve, though single readings scatter.

The nature of this experiment: qHTS of pediatric cancer cell lines to identify multiple opportunities for drug repurposing: Primary screen for Rh18 cells (AID 1347102). Also: nearly all actives have a fitted effect of over 65% in size. The following applies: Rh18 rhabdomyosarcoma viability, CellTiter-Glo luminescence, 48 h; series mostly up to 46 µM. From the text: Drug repurposing or repositioning has been offered as a strategy for drug development in oncology programs. This approach has special potential for childhood cancers and other rare or orphan diseases, where the expected return on new drug development has been a disincentive to pharmaceuticals.
In this project we exploit the poly-pharmacology of drugs to discover new indications via phenotypic screening of a panel of 19 well-characterized cell lines derived from solid tumors seen in children and adolescents. The goal is to identify approved drugs with previously unrecognized anticancer properties that has the potential to reveal new mechanisms and biological processes involved in carcinogenesis or drug resistance. We employed a titration-based paradigm (quantitative high-throughput screening or qHTS), where all compounds were tested at multiple concentrations for their effect on cell viability. Concentration-response curves (CRCs) were derived directly from the primary screen, and both potency and efficacy values were used to identify compounds with robust bioactivity profiles. We screened the NIH Chemical Genomics Center (NCGC) Pharmaceutical Collection (NPC) and Mechanism Interrogation Plate (MIPE) small molecule collections of approved and investigational compounds against these cell lines; and measured metabolically active cells after 48 hours of compound treatment as a proxy for cell viability.
Assay Submitter: Nathalia J. Martinez, National Center for Advancing Translational Sciences, National Institutes of Health, Rockville, MD, USA; email: natalia.martinez@nih.gov
[1] Shen, M et al. Quantitative high-throughput phenotypic screening of pediatric cancer cell lines identifies multiple opportunities for drug repurposing. Oncotarget 2017 Dec 19;9(4):4758-4772. PMID 29435139.
The cells were obtained from University of North Carolina (UNC), Pediatric Preclinical Testing Program (PPT), and Coriell Institute (CI).
qHTS cell viability assay:
Cells were assayed in growth media at a density of 500-1,000 cells/well. Five microliters of cells were dispensed into 1,536-well, white, solid-bottom, TC-treated plates (Greiner Bio One) using a multidrop dispenser and incubated at 37 degrees C, 5% CO2, under a humidified atmosphere for 5 hours. Twenty-three nanoliters of compounds and controls (neutral control DMSO or positive control bortezomib at final concentration of 2.3 µM) were subsequently transferred by Kalypsys pintool. For primary screens, the MIPE collection was tested at 11-point dilutions (final concentrations range from 0.78 nM to 46 µM) and the NPC collection at 8-point dilutions (final concentrations range from 0.59 nM to 46 µM). Compounds tested in follow-up screens were assayed at 11-point dilutions. Cells were incubated for 48 hours, followed by addition of 3 µL of CellTiter-Glo (Promega). After a 15 min incubation at room temperature, samples were analyzed for luminescence intensity using a ViewLux High-throughput CCD imager equipped with clear filters.
On the technique in general: In qHTS, concentration-response curves come from the screen itself.
On to `O=C1c2ccccc2C(=O)c2ccccc21`, for which the Potency entry is “inactive”.

Turning to `C[C@]12CC[C@@H]3c4ccc(OC(=O)N(CCCl)CCCl)cc4CC[C@H]3[C@@H]1CC[C@@H]2O`, the Potency result was “inactive”. As to `CCC1(CC)C(=O)C=CNC1=O`, the Potency result is “inactive”.

On to `COP(=S)(OC)SCN1C(=O)c2ccccc2C1=O`, for which the Potency result was “inactive”. The entry for `COc1cccc([C@@]2(O)CCCC[C@@H]2CN(C)C)c1` is “inactive”; for `NC(=O)c1cc([N+](=O)[O-])cc([N+](=O)[O-])c1` it is “inactive”; for `COC(=O)C(Cl)C(=O)OC` it is “inactive”.

As for `Clc1ccc(C(c2ccc(Cl)cc2)C(Cl)(Cl)Cl)cc1`, the Potency entry was “inactive”. In the case of `CC(=O)C1CCOC1=O` (stereo not given), the Potency result is “inactive”. The entry for `O=C1OC(c2ccc(O)c(S(=O)(=O)O)c2)(c2ccc(O)c(S(=O)(=O)O)c2)c2c(Br)c(Br)c(Br)c(Br)c21` is “inactive”; for `COP(=S)(OC)Oc1ccc(SC)c(C)c1` it is “inactive”; for `O=C1CN=C(c2ccccc2)c2cc([N+](=O)[O-])ccc2N1` it is “inactive”.

On to `C[N+]1(CCF)[C@@H]2CC[C@H]1CC(OC(=O)C(O)(c1ccccc1)c1ccccc1)C2` (stereo not given in full), for which the Potency entry was “inactive”. The value for `ClCCN1CCCC1` was “inactive”; that for `O=P1(N(CCCl)CCCl)NCCCO1` (stereo not given) was “inactive”. The entry for `CN1C(=O)CCS(=O)(=O)C1c1ccc(Cl)cc1` (stereo not given) is “inactive”; for `CC(C)c1c(CN(C)C(C)Cc2ccccc2)n(C)n(-c2ccccc2)c1=O` (stereo not given) it is “inactive”; for `C[C@]12CC[C@H]3[C@@H](CC[C@@]45O[C@H]4C(O)=C(C#N)C[C@]35C)[C@H]1CC[C@H]2O` it is “inactive”. The entry for `CN1C(=O)COc2c(C(=O)NC3CN4CCC3CC4)cc(Cl)cc21` (stereo not given) is “inactive”; for `CCOP(=S)(OCC)Oc1ccc2c(C)c(Cl)c(=O)oc2c1` it is “inactive”.

As for `C[C@]12Cc3cn[nH]c3C[C@@H]1CC[C@@H]1[C@@H]2CC[C@@]2(C)[C@H]1CC[C@]2(C)O`, the Potency result was “inactive”. The entry for `NC(=O)CS(=O)C(c1ccccc1)c1ccccc1` (stereo not given) is “inactive”.

With `C[C@]12CCC(=O)C=C1CC[C@@H]1[C@H]3CC[C@](C)(O)[C@@]3(C)CC[C@@H]12`, the Potency entry was “inactive”. The value for `CN1C(=O)NC(=O)C(C)(C2=CCCCC2)C1=O` (stereo not given) was “inactive”; that for `COP(=S)(OC)Oc1ccc(S(=O)(=O)N(C)C)cc1` was “inactive”. With `CCC(C)C(C)(COC(N)=O)COC(N)=O` (stereo not given), the Potency entry was “inactive”. The value for `CNCC(=O)c1ccc(O)c(O)c1` was “inactive”. The value for `O=C(O)c1ccc(=O)[nH]c1` was “inactive”; that for `COC1CC(=C(c2cccs2)c2cccs2)C[N+](C)(C)C1` (stereo not given) was “inactive”.

Take `CCC1(c2ccccc2)C(=O)N(COC)C(=O)N(COC)C1=O`: the Potency entry is “inactive”.

With `CC(C)(C)NCC(O)c1ccccc1Cl` (stereo not given), the Potency entry was “inactive”. The entry for `CC(C(=O)c1ccccc1)N(C)C` (stereo not given) is “inactive”; for `COP(=S)(OC)Oc1cc(Cl)c(Cl)cc1Cl` it is “inactive”. The entry for `Clc1cccc(SC2CCNCC2)n1` is “inactive”; for `CCN(CCO)CCn1c(Cc2ccccc2)nc2c1c(=O)n(C)c(=O)n2C` it is “inactive”; for `CN1CC[C@]23c4c5ccc(O)c4O[C@H]2[C@@H](O)CC[C@H]3[C@H]1C5` it is “inactive”.

Regarding `Nc1ccccc1C(=O)O`, the Potency result was “inactive”.

Regarding `CC(C)=CC1C(C(=O)OCN2C(=O)C3=C(CCCC3)C2=O)C1(C)C` (stereo not given), the Potency result was “inactive”. The value for `O=C1c2ccccc2C(=O)C1C(=O)C(c1ccccc1)c1ccccc1` was “inactive”. The entry for `Clc1ccccc1N1CCNCC1` is “inactive”.
